The list is not random: actives were taken first. Their share in the collection is about 7.4%.
3T3 cytotox: Cytotoxic Profiling in NIH 3T3 Cell Line of Diverse Libraries Using Quantitative High-Throughput Screening; Potency, µM (doses to about 96.7 µM), inactives show at the highest dose activity change, negative = cytotoxicity, most hits filed as inhibitors; NIH 3T3 viability, CellTiter-Glo ATP luminescence, 48-72 h; actives 4.3% (n = 94,000); further: nearly all actives have a fitted effect of over 55% in size
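Mouse fibroblast NIH 3T3 cells, 400 per well, received compound via pintool and were incubated for 48 or 72 hr prior to CellTiter-Glo ATP luminescence measurement.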
FLuc inh: Firefly luciferase inhibition profiling of diverse chemical library using quantitative high-throughput screening | actives 2.5% (n = 76,000) | AID 1347043, 2019 | purified P. pyralis luciferase, luminescence, biochemical | Potency, µM (doses to about 115 µM), actives largely listed as inhibitors; further: nearly all actives have a fitted effect of over 65% in size
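FLuc 10nM, D-luciferin 10uM, ATP 10uM, Mg acetate 10mM, Tris acetate pH 7.5, Tween/BSA; cpd qHTS; enzyme added last; CCD luminescence.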
NPR1 antag: Natriuretic polypeptide receptor (hNpr1) antagonism - Primary qHTS. Atrial natriuretic peptide receptor 1 (Homo sapiens), P16066. HEK293 hNpr1 GloSensor cGMP, ANP-stimulated luminescence. Potency, µM (top dose mostly 46.3 µM), for the others: at the highest dose activity change, negative = inhibition, hits mostly inhibitors. actives 1.6% (n = 76,000). AID 1347048, 2019; calls by dose curve; further: nearly all actives have a fitted effect of over 60% in size
Target sequence (P16066 whole entry, looked up): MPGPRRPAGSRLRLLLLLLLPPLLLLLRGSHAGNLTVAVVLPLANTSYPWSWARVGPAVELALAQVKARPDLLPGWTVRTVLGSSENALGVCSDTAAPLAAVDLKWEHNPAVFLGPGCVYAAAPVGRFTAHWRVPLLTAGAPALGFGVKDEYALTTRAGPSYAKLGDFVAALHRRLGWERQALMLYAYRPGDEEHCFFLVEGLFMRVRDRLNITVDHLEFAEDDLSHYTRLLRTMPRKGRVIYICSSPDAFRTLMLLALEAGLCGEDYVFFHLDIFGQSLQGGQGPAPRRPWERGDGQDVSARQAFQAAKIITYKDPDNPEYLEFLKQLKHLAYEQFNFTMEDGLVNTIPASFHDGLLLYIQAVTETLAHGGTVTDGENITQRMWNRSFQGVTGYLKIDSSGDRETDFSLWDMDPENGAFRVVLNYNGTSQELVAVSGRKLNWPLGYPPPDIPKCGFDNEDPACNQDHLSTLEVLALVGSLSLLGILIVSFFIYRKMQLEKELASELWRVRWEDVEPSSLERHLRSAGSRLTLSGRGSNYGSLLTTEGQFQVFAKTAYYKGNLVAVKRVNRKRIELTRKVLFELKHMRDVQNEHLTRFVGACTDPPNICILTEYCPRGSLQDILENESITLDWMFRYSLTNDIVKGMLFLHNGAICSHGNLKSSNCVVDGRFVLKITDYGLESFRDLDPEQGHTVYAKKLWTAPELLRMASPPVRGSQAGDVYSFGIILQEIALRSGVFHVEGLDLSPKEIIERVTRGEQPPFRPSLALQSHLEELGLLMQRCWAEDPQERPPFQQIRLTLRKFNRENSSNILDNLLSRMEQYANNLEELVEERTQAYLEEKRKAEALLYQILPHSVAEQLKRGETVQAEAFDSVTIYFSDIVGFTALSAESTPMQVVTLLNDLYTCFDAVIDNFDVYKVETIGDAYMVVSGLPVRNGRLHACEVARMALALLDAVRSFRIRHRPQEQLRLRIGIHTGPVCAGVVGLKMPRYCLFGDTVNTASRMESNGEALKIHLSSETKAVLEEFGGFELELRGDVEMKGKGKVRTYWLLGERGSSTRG
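HEK293 cells stably expressing human Npr1 and cGMP GloSensor pGS-40F, loaded 2 h with 2% GloSensor reagent, given compound 30 min at room temperature. Luminescence read before and 20 min after 0.1 nM hNppA.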
HEK cytotox: Cytotoxic Profiling in HEK 293 Cell Line of Diverse Libraries Using Quantitative High-Throughput Screening; Potency, µM (top dose mostly 115 µM), for inactives: top-dose activity change, negative = cytotoxicity, hits mostly inhibitors; HEK 293 viability, ATP luminescence (CellTiter-Glo), 48-72 h; actives 6.6% (n = 94,000); AID 1345083, 2018; further: nearly all actives have a fitted effect of over 60% in size
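Viability of HEK 293 cells, plated at 250 cells/well, was judged by cellular ATP after compound treatment for 48 or 72 hr. Luminescence was imaged 10 min after CellTiter-Glo addition at room temperature.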
HEK293 viab: GF-AFC viability counterscreen for inhibitors of alpha-synuclein gene (SNCA) expression. actives 0.12% (n = 150,000). HEK-293-SNCA-luc viability, GF-AFC fluorescence, 24 h. Potency, µM (top dose mostly 57.1 µM), for inactives: at the top dose activity change, negative = cytotoxicity, usual class: cytotoxic;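 further: 0% = DMSO-treated cells and -100% = medium-only wells without cells; nearly all actives have a fitted effect of over 30% in size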
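Cytotoxicity counterscreen: after 24 h compound treatment of genome-edited SNCA-luciferase HEK-293 cells, live-cell protease substrate GF-AFC read by fluorescence after 30 min; activity scaled between DMSO (0%) and medium-only (-100%), curves Hill-fitted.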
SNCA expr inh: Primary qHTS assay for inhibitors of alpha-synuclein gene (SNCA) expression; AID 1671194, 2021; HEK-293 SNCA-luciferase knock-in, luminescence, 24 h; actives 0.17% (n = 140,000); Potency, µM (series often up to 57.2 µM), without a hit: top-dose activity change, negative = inhibition, actives largely listed as inhibitors;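 further: plate controls were DMSO cells for no effect and cell-free wells for full effect; nearly all actives have a fitted effect of over 45% in size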
* = called active by the depositor; i = inactive; ? = inconclusive; . = no result shown; [ ] = dose if it differs, or a comment. Unless noted, the call rests on the fitted dose curve; in most records, active means well fitted curve in the direction sought with a large enough effect; inconclusive means small, poorly fitted or top-dose-only effect, or another doubt; inactive means no such curve, though single readings can be large; an effect the other way counts as inactive or inconclusive. Unless noted, on the % scale 0 is the no-effect control and ±100 the full control effect; potency means the concentration at half of the fitted maximal effect.

SMILES	3T3 cytotox	FLuc inh	NPR1 antag	HEK cytotox	HEK293 viab	SNCA expr inh
CNC(=O)CCn1ncc2cc(OCc3ccccc3-c3ccc(F)cc3C)ccc21	50µM*	i	-22%[70.6 µM]	?	-16%[87.6 µM]	?
Cc1ccsc1C(=O)N1CCC2(CC1)CC(N(Cc1ccc(F)cc1)C1CC1)CCO2 (stereo unspecified)	?	i	-25%	?	2%	-19%
Cc1cc(C)cc(NC(=O)c2cc(-c3ccc[nH]3)n[nH]2)c1	?	20µM*	-3%	?	-13%	189%
O=C(c1c(-c2ccccc2)cc(=O)n2c1CCC2)N1CCCC1	0%	.	.	-1%	3%	6%
Cc1ccc(C(=O)N2CCC(CCC(=O)NC3CCCCCC3)CC2)cc1	?	40µM*	-20%	?	-1%	33%
CCS[C@H]1CCN2C(=O)c3cc(-c4ccccc4F)ccc3NC(=O)[C@H]12	?	i	3%[70.6 µM]	89µM*	-9%[87.6 µM]	-3%[87.6 µM]
COc1ccc(Cl)cc1C(=O)N1CCCN(c2cc(-c3ccc(Br)cc3)[nH]n2)CC1	32µM*	i	?	35µM*	-16%	?
COC(=O)CNC(=O)c1nc2sccn2c1-c1cccc(C(F)(F)F)c1	?	.	.	-7%[172 µM]	4%[87.6 µM]	-14%[87.6 µM]
Cc1nn2c(c1-c1ccccc1-c1ccccc1)N(C(=O)Cc1ccc3c(c1)OCO3)CCC2	?	i	-30%	?	-8%	?
Oc1ccccc1CN1CCOC[C@H]1c1ncc(-c2ccc(F)cc2)[nH]1	-29%[138 µM]	i	-24%[70.6 µM]	?	-6%[87.6 µM]	24%[87.6 µM]
O=C1OCC2(CCN(Cc3ccn[nH]3)C2)N1CCN1CCOCC1 (stereo unspecified)	.	.	.	.	6%[87.6 µM]	3%[87.6 µM]
COc1cccc(-c2ccc(CN3CCCC(NC(=O)C4CCCC4)C3)cc2)c1 (stereo unspecified)	35µM*	.	.	20µM*	.	.
COc1ccc2[nH]c3c(c2c1)CCNC31CCN(C(=O)c2cccs2)CC1	?	i	-21%	8.9µM*	-10%[12.5 µM]	21%
Cc1cccc(CNC(=O)C2CC(c3ccc(F)c(C)c3)CN(C(=O)c3ccccc3)C2)c1 (stereo unspecified)	25µM*	i	-4%	40µM*	3%	-16%
COc1ncccc1-c1cc2c(ccn2CC2CCN(C)CC2)c(N2CCOCC2)n1	45µM*	i	-13%[70.6 µM]	89µM*	5%[87.6 µM]	-1%[87.6 µM]
CC(=O)NC1(C)CCN(Cc2cccc(-c3cccc4ncccc34)c2)C1 (stereo unspecified)	-28%[138 µM]	i	5%[70.6 µM]	?	5%[87.6 µM]	29%[87.6 µM]
Cc1ccc2c(C)c(C(=O)N3C[C@@H](NS(C)(=O)=O)[C@H](C(C)C)C3)oc2c1	?	i	0%	45µM*	-18%	?
O=C(C1CCCC1)N1Cc2ccccc2CC2(CCN(CC3CCNC3)C2)C1 (stereo unspecified)	?	.	.	?	-26%	-9%
COc1cccc(NC(=O)C2CCCN(S(=O)(=O)c3c(C)nn(C)c3C)C2)c1 (stereo unspecified)	.	.	.	.	10%	-7%
CC(=O)NC1(C)CCN(Cc2ccc(-c3ccc(Oc4ccccc4)cc3)cc2)C1 (stereo unspecified)	13µM*	22µM*	18µM*	?	-20%[87.6 µM]	27%[87.6 µM]
COc1ccc(C(=O)N2CCCN(c3ccc4nnc(C)n4n3)CC2)cc1	-2%	.	.	-2%	.	.
O=C(NCCc1ccc(Cl)cc1)c1ccc2oc(-c3ccccn3)nc2c1	-12%	.	.	?	-2%	-1%
CC1(c2ccccc2)N(Cc2ccc(O)cc2)C(=O)OC12CCN(C(=O)Cc1ccccc1)CC2 (stereo unspecified)	?	i	1%	?	3%	-10%
COc1ccc(CN2C=C(C(=O)OCc3nc(C4CC4)no3)C(C)=NS2(=O)=O)cc1	?	i	-27%	?	2%	-2%
CC(NC(=O)c1ccc2nnc(Cc3ccco3)n2c1)c1ccc(F)cc1 (stereo unspecified)	-10%	.	.	i	4%	2%
SMILES	3T3 cytotox	FLuc inh	NPR1 antag	HEK cytotox	HEK293 viab	SNCA expr inh
COc1ccc(C(=O)NC2CCCN(c3ccnc4ccnn34)C2)cc1 (stereo unspecified)	?	.	.	32µM*	?	-8%
CC1=C[C@@H](CNCc2cccnc2)[C@H](C(C)C)C[C@H]1Cc1nnc(-c2ccc([N+](=O)[O-])cc2)o1	32µM*	i	?	11µM*	?	?
O=C(CCCc1ccccc1)N1CCC(C2CCNC2)CC1 (stereo unspecified)	1%	35µM*	1%	-19%	-9%[12.5 µM]	120%
O=C(NCCc1ccccc1)N1CCC(c2noc(COc3ccc(F)cc3)n2)C1 (stereo unspecified)	?	.	.	45µM*	3%	18%
Cc1ccc(-c2cc(N3CCC(CNC(=O)c4n[nH]c5c4CCCC5)CC3)n[nH]2)cc1	28µM*	?	?	?	-25%	?
CC(C)CNC(=O)c1coc(COc2ccc3c(c2)C(c2ccccc2)N(C(=O)C(C)C)CC3)n1 (stereo unspecified)	40µM*	i	-16%	?	-9%	1%
O=C1CC(c2ccccc2)N(Cc2ccncc2)CCCN(S(=O)(=O)c2cccc(F)c2)CCN1 (stereo unspecified)	?	i	-13%	45µM*	-2%	-1%
Cc1cc(Cn2cc3c4c(cccc42)[C@H](CC(C)C)N[C@H](C(=O)NCCN2CCOCC2)C3)no1	?	i	1%	?	-20%	3%

Compound activity from PubChem.
